In all, about 5,500 compounds went through this assay and about 2,000 (36%) were called active. Not shown: some 18% with an inconclusive outcome. Rule as the data show it: active = normalized growth mostly below about 0.91 (no sharp cut-off); inconclusive = no clear call, values can overlap the other calls; inactive = mostly above about 0.92. This is one part of the list.
Assay: chemical genetic growth profiling, strain panel (AID 1159580);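 also: tested at 20 µM; growth read once vehicle control cultures reached saturation at 30 °C; 1 = growth at the plate median or of vehicle wells; lower values mean less growth of the strain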
Settings: growth OD

Measured: normalized growth

O=C1C(O)=C(O)C(=O)C(O)=C1O
inactive: S. cerevisiae deletion strains, locus YJR075W, strain HOC1, stronger effect = lower value 0.999 | S. cerevisiae deletion strains, locus YKL009W, strain mrt4, stronger effect = lower value 0.983 | S. cerevisiae deletion strains, locus YKL068W, stronger effect = lower value 0.979 | S. cerevisiae deletion strains, locus YKL085W, strain MDH1 (second series), stronger effect = lower value 0.956 | S. cerevisiae deletion strains, locus YKL085W, strain MDH1, stronger effect = lower value 0.956 | S. cerevisiae deletion strains, locus YKL160W, strain elf1, stronger effect = lower value 1.03 | S. cerevisiae deletion strains, locus YKL190W, strain CNB1, stronger effect = lower value 0.98 | S. cerevisiae deletion strains, locus YKR001C, strain vps1, stronger effect = lower value 0.995 | S. cerevisiae deletion strains, locus YKR026C, strain gcn3, stronger effect = lower value 1.02 | S. cerevisiae deletion strains, locus YKR091W, strain srl3, stronger effect = lower value 0.999 | S. cerevisiae deletion strains, locus YLL001W, strain dnm1, stronger effect = lower value 1.01 | S. cerevisiae deletion strains, locus YLL026W, stronger effect = lower value 1.02 | S. cerevisiae deletion strains, locus YLL041C, strain sdh2, stronger effect = lower value 1.01 | S. cerevisiae deletion strains, locus YLR027C, strain aat2, stronger effect = lower value 1.02 | S. cerevisiae deletion strains, locus YLR039C, strain RIC1, stronger effect = lower value 0.957 | S. cerevisiae deletion strains, locus YLR058C, strain SHM2, stronger effect = lower value 0.98 | S. cerevisiae deletion strains, locus YLR102C, strain apc9, stronger effect = lower value 0.989 | S. cerevisiae deletion strains, locus YLR113W, strain HOG1, stronger effect = lower value 0.969 | S. cerevisiae deletion strains, locus YLR221C, strain rsa3, stronger effect = lower value 1 | S. cerevisiae deletion strains, locus YLR258W, strain gsy2, stronger effect = lower value 1.03 | S. cerevisiae deletion strains, locus YLR262C, strain YPT6 (second series), stronger effect = lower value 0.995 | S. cerevisiae deletion strains, locus YLR262C, strain YPT6, stronger effect = lower value 0.946 | S. cerevisiae deletion strains, locus YLR268W, strain sec22, stronger effect = lower value 0.964 | S. cerevisiae deletion strains, locus YLR320W, strain mms22, stronger effect = lower value 1.01 | S. cerevisiae deletion strains, locus YLR330W, strain CHS5, stronger effect = lower value 1.01 | S. cerevisiae deletion strains, locus YLR342W, strain FKS1 (second series), stronger effect = lower value 1.07 | S. cerevisiae deletion strains, locus YLR342W, strain FKS1, stronger effect = lower value 1.01 | S. cerevisiae deletion strains, locus YLR357W, strain rsc2, stronger effect = lower value 0.989 | S. cerevisiae deletion strains, locus YLR370C, strain arc18, stronger effect = lower value 1.01 | S. cerevisiae deletion strains, locus YLR371W, strain rom2, stronger effect = lower value 1 | S. cerevisiae deletion strains, locus YLR384C, strain iki3, stronger effect = lower value 1.03 | S. cerevisiae deletion strains, locus YLR418C, strain cdc73, stronger effect = lower value 0.944 | S. cerevisiae deletion strains, locus YML016C, strain PPZ1, stronger effect = lower value 0.988 | S. cerevisiae deletion strains, locus YML032C, strain rad52, stronger effect = lower value 1.01 | S. cerevisiae deletion strains, locus YML120C, strain ndi1, stronger effect = lower value 1.01 | S. cerevisiae deletion strains, locus YML124C, strain tub3, stronger effect = lower value 0.997 | S. cerevisiae deletion strains, locus YMR058W, strain fet3, stronger effect = lower value 1.02 | S. cerevisiae deletion strains, locus YMR078C, strain ctf18, stronger effect = lower value 0.995 | S. cerevisiae deletion strains, locus YMR125W, strain sto1, stronger effect = lower value 1.02 | S. cerevisiae deletion strains, locus YMR129W, stronger effect = lower value 1.01 | S. cerevisiae deletion strains, locus YMR205C, strain PFK2, stronger effect = lower value 1 | S. cerevisiae deletion strains, locus YMR223W, strain ubp8, stronger effect = lower value 1.03 | S. cerevisiae deletion strains, locus YMR231W, strain pep5, stronger effect = lower value 1 | S. cerevisiae deletion strains, locus YMR263W, strain SAP30, stronger effect = lower value 0.96 | S. cerevisiae deletion strains, locus YMR307W, strain GAS1, stronger effect = lower value 1.03 | S. cerevisiae deletion strains, locus YNL067W, strain RPL9B, stronger effect = lower value 0.969 | S. cerevisiae deletion strains, locus YNL071W, strain lat1, stronger effect = lower value 1.02 | S. cerevisiae deletion strains, locus YNL128W, strain TEP1, stronger effect = lower value 0.944 | S. cerevisiae deletion strains, locus YNL153C, strain GIM3, stronger effect = lower value 0.956 | S. cerevisiae deletion strains, locus YNL183C, strain NPR1, stronger effect = lower value 0.927 | S. cerevisiae deletion strains, locus YNL209W, strain ssb2, stronger effect = lower value 1 | S. cerevisiae deletion strains, locus YNL233W, strain BNI4, stronger effect = lower value 0.982 | S. cerevisiae deletion strains, locus YNL248C, strain rpa49, stronger effect = lower value 1.05 | S. cerevisiae deletion strains, locus YNL250W, strain rad50, stronger effect = lower value 0.966 | S. cerevisiae deletion strains, locus YNL271C, strain bni1, stronger effect = lower value 0.998 | S. cerevisiae deletion strains, locus YNL298W, strain CLA4, stronger effect = lower value 0.98 | S. cerevisiae deletion strains, locus YNL307C, strain MCK1, stronger effect = lower value 1.02 | S. cerevisiae deletion strains, locus YNL322C, strain KRE1 (second series), stronger effect = lower value 1.02 | S. cerevisiae deletion strains, locus YNL322C, strain KRE1, stronger effect = lower value 0.98 | S. cerevisiae deletion strains, locus YNR049C, strain mso1, stronger effect = lower value 1.01 | S. cerevisiae deletion strains, locus YNR052C, strain pop2, stronger effect = lower value 1.02 | S. cerevisiae deletion strains, locus YOL006C, strain TOP1, stronger effect = lower value 0.968 | S. cerevisiae deletion strains, locus YOL012C, strain htz1 0.781 | S. cerevisiae deletion strains, locus YOL147C, strain pex11, stronger effect = lower value 0.993 | S. cerevisiae deletion strains, locus YOR001W, strain rrp6, stronger effect = lower value 0.999 | S. cerevisiae deletion strains, locus YOR061W, strain CKA2, stronger effect = lower value 0.961 | S. cerevisiae deletion strains, locus YOR069W, strain VPS5, stronger effect = lower value 1 | S. cerevisiae deletion strains, locus YOR070C, strain gyp1, stronger effect = lower value 1.01 | S. cerevisiae deletion strains, locus YOR080W, strain dia2, stronger effect = lower value 1.02 | S. cerevisiae deletion strains, locus YOR083W, strain WHI5, stronger effect = lower value 0.984 | S. cerevisiae deletion strains, locus YOR106W, strain vam3, stronger effect = lower value 1.02 | S. cerevisiae deletion strains, locus YOR136W, strain idh2, stronger effect = lower value 0.999 | S. cerevisiae deletion strains, locus YOR144C, strain elg1, stronger effect = lower value 0.989 | S. cerevisiae deletion strains, locus YOR184W, strain ser1, stronger effect = lower value 1.08 | S. cerevisiae deletion strains, locus YOR231W, strain MKK1, stronger effect = lower value 0.987 | S. cerevisiae deletion strains, locus YOR265W, strain rbl2, stronger effect = lower value 1.01 | S. cerevisiae deletion strains, locus YOR270C, strain vph1, stronger effect = lower value 1.05 | S. cerevisiae deletion strains, locus YOR290C, strain snf2, stronger effect = lower value 1.02 | S. cerevisiae deletion strains, locus YOR316C, strain cot1, stronger effect = lower value 0.988 | S. cerevisiae deletion strains, locus YPL051W, strain arl3, stronger effect = lower value 1.01 | S. cerevisiae deletion strains, locus YPL055C, strain LGE1, stronger effect = lower value 0.898 | S. cerevisiae deletion strains, locus YPL078C, strain atp4, stronger effect = lower value 1.03 | S. cerevisiae deletion strains, locus YPL106C, strain sse1, stronger effect = lower value 1.03 | S. cerevisiae deletion strains, locus YPL240C, strain hsp82, stronger effect = lower value 1.01 | S. cerevisiae deletion strains, locus YPL241C, strain CIN2, stronger effect = lower value 0.991 | S. cerevisiae deletion strains, locus YPL256C, strain CLN2, stronger effect = lower value 0.964 | S. cerevisiae deletion strains, locus YPR119W, strain clb2, stronger effect = lower value 0.996 | S. cerevisiae deletion strains, locus YPR141C, strain kar3, stronger effect = lower value 0.952 | S. cerevisiae deletion strains, locus YPR163C, strain tif3, stronger effect = lower value 0.998 | S. cerevisiae deletion strains, locus YPR167C, strain met16, stronger effect = lower value 0.99 | S. cerevisiae deletion strains, strain wtn01, stronger effect = lower value 0.994 | S. cerevisiae strains, strain wild type, stronger effect = lower value 0.989

From PubChem BioAssay AID1159580 (chemical genetic matrix, 2015)
